Activity calls are given as the source filed them.
Columns and labels:
[1] = compound effects on lung adenocarcinoma cell viability – A549, calcein-AM fluorescence, 48 h, basal, profiling panel (AID 1162); conditions: higher = more signal
[2] = compound effects on differentiated 3T3-L1 adipocyte viability – cell-based, 3T3-L1 adipocytes, calcein-AM fluorescence, 48 h, basal, profiling panel (AID 1163); conditions: 3T3-L1 adipocytes viability, higher = more signal
[3] = compound effects on hepatocellular carcinoma cell viability – HepG2, calcein-AM fluorescence, 48 h, basal, profiling panel (AID 1164); conditions: higher = more signal
[4] = compound effects on multiple myeloma cell viability – MM1S, calcein-AM fluorescence, 48 h, basal, profiling panel (AID 1165); conditions: higher = more signal
[5] = calcein-AM signal in unstimulated myeloma cells – cell-based, calcein-AM fluorescence, 48 h, PK04 Diversity Set, profiling panel (AID 1166); conditions: RPMI8226 myeloma viability, higher = more signal;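 also: cells grown under basal conditions without added stimulus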
[6] = JC-1 mitochondrial signal, unstimulated HepG2 cells – cell-based, JC-1 fluorescence, 24 h, 100 nL compound, profiling panel (AID 1167); conditions: HepG2 mitochondrial potential, higher = more signal
[7] = JC-1 mitochondrial signal, unstimulated adipocytes – cell-based, JC-1 fluorescence, 3T3-L1 adipocytes, 24 h, 100 nL compound, profiling panel (AID 1168); conditions: JC-1 mitochondrial fluorescence, higher = more signal, called active from +8 up or from −8 down
[8] = JC-1 mitochondrial signal, unstimulated myeloma cells – cell-based, JC-1 fluorescence, RPMI8226, 24 h, 100 nL compound, profiling panel (AID 1169); conditions: JC-1 mitochondrial potential fluorescence, higher = more signal
[9] = JC-1 mitochondrial signal, unstimulated MM1S myeloma – cell-based, JC-1 fluorescence, 24 h, 100 nL compound, profiling panel (AID 1170); conditions: MM1S mitochondrial potential, higher = more signal
[10] = resazurin metabolic signal in A549 cells – cell-based, resazurin fluorescence, 24 h, PK04 Diversity Set, profiling panel (AID 1171); conditions: A549 viability, higher = more signal, called active from +8 up or from −8 down
Also: test concentration not given here.

| Compound | z-score [1] | z-score [2] | z-score [3] | z-score [4] | z-score [5] | z-score [6] | z-score [7] | z-score [8] | z-score [9] | z-score [10] |
| --- | --- | --- | --- | --- | --- | --- | --- | --- | --- | --- |
| CCCCC(=C=CC[C@@H](O)c1ccc(OCCO)cc1)C[C@@H](O)COCc1ccccc1 | 2.64 | 0.716 | 2.15 | -1.35 | -0.586 | 0.605 | -0.0104 (inactive) | 0.178 | -1.18 | 0.812 (inactive) |
| CC(=O)N1Cc2ccccc2C[C@]2(N=C(c3ccc(OCCCO)cc3)O[C@@H]2c2ccccc2)C1=O | -1.07 | 0.749 | -0.351 | -2.28 | -3.5 | 0.462 | -0.202 (inactive) | -0.954 | -0.637 | -2.76 (inactive) |
| [N-]=[N+]=NCc1ccccc1C[C@]1(C(=O)NCC(O)CO)N=C(c2ccc(OCCCO)cc2)O[C@H]1c1ccccc1CN=[N+]=[N-] (stereo not given in full) | -0.905 | 1.01 | -0.426 | -2.3 | -2.6 | 0.136 | -0.323 (inactive) | -1.02 | -0.555 | -0.402 (inactive) |
| C=CCNC(=O)[C@@H]1[C@H]2C(=O)O[C@H](c3ccccc3)[C@H](c3ccccc3)N2[C@H](c2ccc(OCCO)cc2)[C@@]12C(=O)N(C(=O)OCCOC)c1ccc(C#CC3=CCCCC3)cc12 | -0.549 | -0.354 | 0.0468 | -1.45 | -1.59 | -0.893 | -0.0381 (inactive) | -0.814 | -1.57 | -1.01 (inactive) |
| [N-]=[N+]=NCc1ccccc1C[C@@]1(C(=O)NCCN2CCOCC2)N=C(c2ccc(OCCCO)cc2)O[C@@H]1c1ccccc1N=[N+]=[N-] | -1.6 | 1.61 | -1.05 | -1.31 | -3.68 | 0.862 | -1.38 (inactive) | -0.923 | -1.12 | -0.0172 (inactive) |
| Cc1ccc(S[C@]2(C(=O)NCCN3CCOCC3)CC(=O)N(Cc3ccccc3C(F)(F)F)[C@@H]2c2ccc(CO)cc2I)cc1 | -0.209 | -0.292 | -0.695 | -2.85 | -2.15 | -0.178 | -1.03 (inactive) | -0.793 | -2.36 | 0.683 (inactive) |
| CN1C(=O)C2C=CC(C(O)C3CCCCC3)N(N3CCCCC3)C2C1=O (stereo not given) | -1.21 | -0.52 | -0.517 | -0.163 | 0.084 | -0.968 | -0.347 (inactive) | -0.763 | -0.228 | -0.167 (inactive) |
| C#CCNC(=O)[C@H](Cc1ccccc1)NC(=O)[C@@H](N=[N+]=[N-])C(C)C | -0.447 | -0.804 | 0.0785 | 0.579 | 0.116 | -0.266 | -0.503 (inactive) | -0.205 | 0.254 | 0.903 (inactive) |
| O=C1C[C@@](C(=O)NCC(F)(F)F)(c2ccc([N+](=O)[O-])cc2)[C@@H](c2ccc(CO)cc2)N1C1CCCCC1 | -0.113 | -1.03 | 0.268 | -1.34 | 0.258 | 0.0995 | -1.12 (inactive) | 0.685 | 0.0421 | 0.423 (inactive) |
| COCCCNC(=O)[C@@H]1c2ccccc2C(=O)N(Cc2ccccc2C(F)(F)F)[C@H]1c1ccc(CO)cc1 | 2.1 | 1.29 | 1 | 0.7 | 0.237 | 2.55 | -0.0216 (inactive) | -0.213 | 0.872 | 1.8 (inactive) |
| CN(C)CCCCNC(=O)[C@H]1C[C@H]2C(=O)N3CCC[C@H]3C(=O)N2[C@H]1c1ccc(O)cc1 | -0.448 | 0.862 | -0.55 | 0.26 | 0.293 | -0.835 | -0.104 (inactive) | 0.613 | -0.927 | 0.228 (inactive) |
| O=c1cccc(-c2ccc(C(F)(F)F)cc2)o1 | -1.24 | -0.843 | -0.701 | 0.506 | -1.02 | -0.487 | 1.75 (inactive) | 0.942 | -0.507 | 0.374 (inactive) |
| COc1cc(CO)cc(I)c1O[C@H]1C=C(C(=O)NCCO)C[C@@H](N(CC2CCCCC2)C(=O)c2ccc(C(F)(F)F)cc2)[C@@H]1O | 0.608 | -0.535 | 1.42 | 0.639 | -0.189 | 0.214 | -0.0651 (inactive) | -1.09 | -0.337 | 0.126 (inactive) |
| COCCOC(=O)N1C(=O)[C@@]2(c3cc(C#CC4=CCCCC4)ccc31)[C@H](C(=O)N1CCN(c3ncccn3)CC1)[C@H]1C(=O)O[C@H](c3ccccc3)[C@H](c3ccccc3)N1[C@@H]2c1ccc(O)cc1 | 0.463 | 0.218 | 1.15 | 0.269 | -0.802 | -1.16 | 0.207 (inactive) | -0.31 | -1.3 | -0.869 (inactive) |
| [N-]=[N+]=NCc1ccccc1[C@H]1OC(c2ccc(OCCCO)cc2)=N[C@@]1(CCS(=O)(=O)c1ccccc1)C(N)=O | -0.733 | 0.0036 | -0.423 | -1.83 | -0.973 | -2.13 | -1.36 (inactive) | -0.397 | -0.606 | 0.547 (inactive) |
| O=C1OCCC=C[C@H]2OC34C=CCN(c5ccc(Cl)cc5)C(=O)[C@H]3N(CCCCCO)C(=O)[C@@H]4C12 (stereo not given in full) | 0.657 | 0.0279 | 1.11 | 1.54 | -0.579 | 0.989 | 1.14 (inactive) | 0.211 | 0.0628 | 1.03 (inactive) |

| Compound | z-score [1] | z-score [2] | z-score [3] | z-score [4] | z-score [5] | z-score [6] | z-score [7] | z-score [8] | z-score [9] | z-score [10] |
| --- | --- | --- | --- | --- | --- | --- | --- | --- | --- | --- |
| C=C(C(=O)CC[C@H](OC(=O)c1cccnc1)c1cccc(OCCO)c1)C(C)C | 0.647 | 0.47 | -0.419 | -2.44 | -1.46 | -1.03 | 0.584 (inactive) | -0.0636 | -0.326 | 0.371 (inactive) |
| O=C1OC[C@@H](c2ccccc2)N2CC(/C=C/c3ccccc3)=CC12 (stereo not given in full) | -0.488 | -0.125 | -0.255 | -0.0482 | -0.267 | -0.251 | 0.291 (inactive) | -0.306 | 0.00388 | 1.05 (inactive) |
| CC(C)CCC[C@@H](C)[C@H]1CC[C@@]2(C)C3=C(CC[C@]12C)[C@@]1(C)CC[C@H](OC(=O)c2ccc(Br)cc2)C(C)(C)C1CC3 (stereo not given in full) | 0.986 | 0.889 | 2.04 | 0.109 | -0.269 | 1.14 | 0.599 (inactive) | 0.717 | -0.902 | -0.255 (inactive) |
| COc1ccc([Si](C)(C)[C@@H]2[C@@H](CCO)O[C@]3(C(=O)N(Cc4cccc(N5C(=O)c6ccccc6Oc6ccccc65)c4)c4ccccc43)[C@H]2C)cc1 | -0.799 | -0.472 | -3.38 | -1.89 | -4.32 | -0.192 | 0.614 (inactive) | -0.954 | -1.82 | -1.82 (inactive) |
| CC(C)c1ccc(NN2C(C(O)c3ccco3)C=CC3C(=O)N(c4ccccc4)C(=O)C32)cc1 (stereo not given) | 0.983 | -1.49 | 0.842 | -0.155 | -0.166 | -1.14 | -0.473 (inactive) | 0.473 | -0.921 | -0.635 (inactive) |
| COc1cc(CO)cc(I)c1O[C@H]1C=C(C(=O)NCCO)C[C@@H](NCc2ccccc2F)[C@@H]1O | 0.687 | -0.512 | 0.496 | 0.0067 | 0.12 | -0.0312 | -0.561 (inactive) | 0.231 | -1.59 | 0.106 (inactive) |
| COC(=O)[C@]1(CCS(=O)(=O)c2ccccc2)N=C(c2ccc(OCCCO)cc2)O[C@@H]1c1ccccc1CN=[N+]=[N-] | -2.82 | 0.65 | -2.94 | -3.4 | -3.15 | -1.05 | -1.02 (inactive) | -1.08 | -1.88 | -4.11 (inactive) |
| O=C(O)[C@H](Cc1ccccc1)n1cc(-c2ccccn2)nn1 | -0.529 | 0.039 | -0.129 | 0.228 | -0.608 | 0.237 | 1.56 (inactive) | -0.166 | -0.263 | 0.507 (inactive) |
| CCOC(=O)C[C@H]1[C@H](OC(=O)c2ccc(-c3ccccc3)cc2)[C@@H](NC(=O)c2ccc3ccccc3n2)c2cc(OCCCO)ccc2N1C(=O)c1ccccc1 | -1.05 | 0.312 | -0.677 | 0.23 | -0.248 | 1.35 | -0.248 (inactive) | 0.224 | 0.0802 | 0.0216 (inactive) |
| CC=CC(O)C1C=CC2C(=O)N(c3ccccc3)C(=O)C2N1Nc1ccccc1 (stereo not given) | 1.04 | -0.511 | 1.05 | 0.214 | -0.279 | -0.222 | 0.243 (inactive) | -0.866 | -0.749 | 0.0599 (inactive) |
| CC(CO)N1C(=O)[C@@H]2C3C(=O)OCCC/C=C\[C@H]3OC23C=CCN(Cn2nnc4ccccc42)C(=O)[C@@H]13 (stereo not given in full) | 0.0034 | -0.126 | 0.789 | 1.76 | 0.285 | 0.567 | 0.425 (inactive) | 0.222 | -1.33 | -0.0257 (inactive) |
| O=C1O[C@@H](c2ccccc2)[C@@H](c2ccccc2)N2[C@@H](c3ccc(O)cc3)[C@]3(C(=O)Nc4ccc(C#CC5=CCCCC5)cc43)[C@@H](C(=O)N3CCN(c4ncccn4)CC3)[C@H]12 | -1.9 | 0.0112 | -1.25 | -1.2 | -2.78 | -0.703 | 0.701 (inactive) | -0.588 | -0.877 | 0.785 (inactive) |
| COc1cc(OC)c(C(O)C2C=CC3C(=O)N(c4ccccc4)C(=O)C3N2Nc2ccc(C#N)cc2)cc1Br (stereo not given) | 0.423 | -0.693 | -0.268 | -0.475 | -0.241 | -1.66 | -0.403 (inactive) | -0.129 | -0.00738 | -0.578 (inactive) |
| CC(C)NC(=O)[C@@]1(C)c2ccccc2C(=O)N(C(C)C)[C@H]1c1ccc(CO)cc1 | -0.619 | 0.545 | -0.335 | 0.608 | 0.0593 | 0.313 | -0.527 (inactive) | 0.713 | 1.32 | -0.271 (inactive) |
| COc1cc2c(cc1OC)CN(C(=O)[C@@H]1[C@H]3C(=O)O[C@H](c4ccccc4)[C@H](c4ccccc4)N3[C@H](c3ccccc3OCCO)[C@@]13C(=O)Nc1ccc(C#CC4(O)CCCCCC4)cc13)CC2 | 0.74 | -0.277 | 0.711 | -0.292 | -1.88 | -0.612 | 1.3 (inactive) | -0.792 | -1.31 | -0.373 (inactive) |

Reference: PubChem BioAssay
